High-throughput results as filed in PubChem BioAssay.
Shown is part of a subset that was picked to be rich in hits.
AMA1 RON2 block: qHTS for Inhibitors of AMA1-RON; Towards Development of Antimalarial Drug Lead: Primary Screen; AlphaScreen AMA1-biotinylated RON2 peptide binding; Potency, µM (highest dose often 58.2 µM), for inactives: top-dose activity change, negative = inhibition, most hits filed as inhibitors; 0.2% of 360,000 active; AID 720542, 2013;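 also: potency is read from the fitted curve at half-maximal effect; 0% = vehicle wells and -100% = peptide control; nearly all actives have a fitted effect of over 45% in size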
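AMA1 (3D7) with his tag at 25 nM final met compounds first, then biotinylated RON2 peptide at 25 nM; detection used donor plus acceptor beads, 10 µg/mL apiece, read by AlphaScreen after 30 min at room temperature.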
Shiga toxin inh: A qHTS for Small Molecule Inhibitors of Shiga Toxin. inhibition, % at 38.7 µM. Vero cells, Shiga toxin protein synthesis inhibition reporter. 9.2% of 290,000 active; in the data active = inhibition mostly above about 28%, no sharp cut-off; inactive = mostly below about 43%; also: 0% is about no effect
CHX counter: Cycloheximide Counterscreen for Small Molecule Inhibitors of Shiga Toxin. max response, %. 12% of 300,000 active. AID 2314, 2010. cell reporter, cycloheximide protein synthesis inhibition counterscreen; in the data active = max response mostly above about 13%, no sharp cut-off; inactive = mostly below about 14%; also: read at 38.3 µM for the half of the compounds with a filed dose; 0% is about no effect
SARS PLpro yeast: qHTS of Yeast-based Assay for SARS-CoV PLP; S. cerevisiae expressing SARS-CoV PLpro, growth rescue; Potency, µM (series often up to 32.9 µM), without a hit: top-dose activity, positive = growth rescue, actives largely listed as activators; 0.19% of 330,000 active; AID 485353, 2010; calls by dose curve; also: potency is read from the fitted curve at half-maximal effect; 0% is about no effect; nearly all actives have a fitted effect of over 55% in size
AmpC detergent: qHTS Inhibitors of AmpC Beta-Lactamase (assay with detergent) | P00811 | AmpC hydrolysis of nitrocefin, absorbance 480 nm, 0.01% Triton | Potency, µM (series often up to 114 µM), for inactives: at the highest dose activity change, negative = inhibition, actives largely listed as inhibitors | 0.041% of 370,000 active | AID 485294, 2010;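 also: potency is read from the fitted curve at half-maximal effect; 0% = no-compound wells and -100% = no-enzyme wells; nearly all actives have a fitted effect of over 25% in size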
Target sequence (P00811 whole entry, looked up): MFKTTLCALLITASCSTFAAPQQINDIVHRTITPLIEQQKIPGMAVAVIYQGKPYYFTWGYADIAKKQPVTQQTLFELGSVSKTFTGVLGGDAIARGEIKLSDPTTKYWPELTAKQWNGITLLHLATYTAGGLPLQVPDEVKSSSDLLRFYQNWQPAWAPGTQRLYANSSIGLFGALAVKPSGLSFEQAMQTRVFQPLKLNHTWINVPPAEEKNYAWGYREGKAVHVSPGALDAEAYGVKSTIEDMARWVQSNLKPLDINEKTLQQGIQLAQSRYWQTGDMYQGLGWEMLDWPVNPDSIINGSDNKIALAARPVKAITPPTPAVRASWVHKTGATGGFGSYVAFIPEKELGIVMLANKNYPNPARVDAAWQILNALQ
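20 mM phosphate pH 7.0 + 0.01% (detergent screen) or 0.0001% Triton X-100; 5.3 nM AmpC reagent; cpd preinc 15 min RT; nitrocefin (800 uM stock) to start; A480 q20 s × 4 min; Activity was normalised to no-enzyme and no-compound control wells.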
AmpC inh no detg: qHTS Inhibitors of AmpC Beta-Lactamase (assay without detergent); AmpC nitrocefin hydrolysis, absorbance 480 nm, 0.0001% Triton; Potency, µM (series often up to 57.1 µM), without a hit: top-dose activity change, negative = inhibition, usual class: inhibitors; 0.52% of 330,000 active;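 also: potency is read from the fitted curve at half-maximal effect; plate controls were no compound for no effect and no enzyme for full effect; nearly all actives have a fitted effect of over 20% in size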
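AmpC (5.3 nM in the dispensed reagent) in 20 mM phosphate pH 7.0 with 0.01% (detergent screen) or 0.0001% Triton X-100 was preincubated with compounds for 15 min at room temperature. Nitrocefin was then added from an 800 uM solution, and hydrolysis was followed at 480 nm.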
Starred values were filed as active, the others as inactive; ? = inconclusive; . = no result shown; + = active, no number; [ ] = dose if it differs, or a comment. Unless noted, calls follow the shape of the dose curve; as a rule, active = well fitted curve in the direction sought with a large enough effect; inconclusive = small, poorly fitted or top-dose-only effect, or another doubt; inactive = no such curve, though single readings can be large; an effect the other way counts as inactive or inconclusive.

SMILES	AMA1 RON2 block	Shiga toxin inh	CHX counter	SARS PLpro yeast	AmpC detergent	AmpC inh no detg
Cn1c(C(=O)N2CCCC(C(=O)NCCc3ccccc3)C2)cc2sccc21 (centres undefined)	0.0%	60.6*	18.2*	-2.8%	-14.6%	99.2%
CCOC(=O)N1CCN(c2ncnc3nc[nH]c23)CC1	-8.7%	8.6	-2.0	0.2%	?	44.7µM*
C/C(=N\NC(=O)c1c(Cl)c(C)nn1C)c1cccc(NC(=O)c2cccc(F)c2)c1	0.6%	13.4	2.1	-2.4%	-2.7%	125.2%
O=C1N=C(N2CCCC2)S/C1=C\c1ccccc1	0.0%	39.2	6.4	-7.0%	?	-14.0%
Cc1ccc(C)c(OCCSc2nnc(C)c(=O)[nH]2)c1	-0.8%	16.6	-2.2	-2.2%	-0.1%	-20.1%
O=C(c1ccccc1)N1CCCc2ccccc21	-1.0%	1.9	2.6	0.9%	4.1%	-5.8%
Fc1ccc(NC(=S)NCCc2ccc(Cl)cc2)cc1	-10.5%	93.2*	48.2*	-55.5%	3.8%	-18.7%
C(=N\Nc1nncc2ccccc12)/c1ccccc1	1.0%	73.4*	50.4*	-2.7%	4.7%	-5.5%
Cc1cc(Nc2ccc(F)c(F)c2)nc(-c2ccccc2O)n1	0.0%	-7.5	-2.7	1.8%	5.3%	-39.5%
CC(C)c1ccc(N(C(=O)c2snc(C(N)=O)c2N)C(C(=O)NCC2CCCO2)c2ccc(N(C)C)cc2)cc1 (centres undefined)	14.1µM*	-3.5	-6.8	?	5.6%	123.6%
COc1ccc(/C=N/Nc2cc(C)nc(N3CCOCC3)n2)c(OC)c1	-0.4%	12.5	-2.0	0.7%	-1.1%	-0.3%
CCOC(=O)C(C(=O)NCC1CCCO1)C1CCCCC1 (centres undefined)	-3.6%	6.6	0.2	-4.6%	-4.2%	-35.7%
O=C(N/N=C/c1ccc(Br)s1)c1ccncc1	9.6%	-7.5	12.6	0.7%	-13.2%	-14.8%[11.4 µM]
O=C(NNc1nc2cc3c(cc2s1)OCCO3)c1ccccc1	70.2%	145.9*	36.1*	0.8%	6.5%	-23.4%
O=C(CCCl)N1CCCC2(CCCCC2)C1	-8.7%	4.2	-1.1	0.2%	0.4%	-4.3%
CCOC(=O)C1=C(COC(=O)C2(C)CC2(Cl)Cl)NC(=O)NC1c1ccc(OC)cc1 (centres undefined)	3.7%	11.2	1.0	0.3%	0.2%	9.2%
COc1ccc(-c2c(C#Cc3ccsc3)c3ccccc3n2C)cc1	-2.9%	38.6*	23.0*	-13.8%	-18.4%	-33.2%
Cc1cccc(/C=N/Nc2nncc3ccccc23)c1	-24.5%	47.3*	24.1*	-7.3%	-13.5%	-2.5%
COc1ccc(-c2c3c(=O)n(C)c(=O)n(C)c3cn2Cc2cccnc2)cc1	2.0%	125.6*	17.1*	-0.1%	-17.5%	1.4%
CC(=O)NN1C(=O)/C(=C\c2ccccc2)SC1=S	64.3%	-13.7	1.9	0.7%	-9.3%	-16.0%
COc1ccc(-c2nn(-c3ccccc3)cc2N)cc1	-16.3%	182.7*	61.3*	-0.5%	-5.1%	-27.4%
COc1ccccc1CNC(=O)C(CC(C)C)NS(=O)(=O)c1ccc2c(c1)oc(=O)n2C (centres undefined)	0.0%	-9.6	-5.2	9.3%	17.0%	-18.3%
CC(=O)N1CCN(c2ccc(NC(=O)c3cccc(C)c3)cc2)CC1	-6.6%	.	12.8*	3.8%	-6.4%	-2.3%
Cc1ccc(NC(=O)C(=O)NCc2ccc(Cl)cc2)cc1	.	.	.	.	9.3%	.
N#C/C(C(=O)N1CCOCC1)=C1\Nc2ccccc2S1	-3.7%	64.1*	34.6*	-8.5%	4.3%	-5.1%
SMILES	AMA1 RON2 block	Shiga toxin inh	CHX counter	SARS PLpro yeast	AmpC detergent	AmpC inh no detg
O=C(Cc1cccs1)N(c1ccccc1)C1C=CS(=O)(=O)C1 (centres undefined)	-13.1%	-32.6	0.9	-5.6%	-0.2%	-6.8%
O=C(CSc1ccc([N+](=O)[O-])cn1)Nc1ccc2c(c1)OCCO2	-6.7%	33.8	17.3*	0.5%	-5.7%	-2.7%[2.29 µM]
Cc1cccc(-c2ocnc2C(=O)Nc2ccccc2NC(=O)c2ccccn2)c1	88.2%	-3.5	1.4	-12.1%	-8.8%	1.2%
COc1cc(Cl)ccc1OCc1cc(C(=O)N2C[C@@H]3CCC[C@H]2C3)no1	-10.8%	144.8*	60.1*	-3.3%	2.3%	80.1%
CC12CCC(=O)N1c1ccccc1C(=O)N2c1ccccc1 (centres undefined)	-0.7%	-8.0	-1.3	-2.5%	-10.5%	0.6%
CCN1CCCC1CNC(=O)C(=O)Nc1ccccc1 (centres undefined)	-0.8%	85.6*	29.4*	0.8%	-0.2%	-26.5%
COc1ccc(NC(=O)CSc2nnc(C3CC3)n2C)cc1S(=O)(=O)N1CCOCC1	-3.8%	.	.	5.6%	-15.2%	-7.1%
COc1ccc(-c2csc(Nc3ccccc3)[n+]2Cc2ccccc2)cc1	?	54.9*	37.7*	-8.0%	-13.5%	-31.8%
CC(C)N1CC=C2C(C#N)=C(N)C(C#N)(C#N)C(c3ccccc3)C2C1 (centres undefined)	-21.8%	-9.5	-1.5	2.4%	?	-23.7%
CC1CN(C(=S)NC2CCCC2)CC(C)O1 (centres undefined)	0.5%	-0.8	-2.3	13.6%	?	-14.6%
C/C(=N\NC(=O)c1nn(C)c(C)c1Br)c1cccc(NC(=O)c2ccc(F)cc2)c1	-1.7%	+	72.1*	-2.7%	4.3%	-22.5%
Cc1cc2cc(C(c3nnnn3CC3CCCO3)N3CCCc4ccccc43)c(=O)[nH]c2cc1C (centres undefined)	2.6%	12.7	12.3*	-2.0%	9.2%	-11.2%
COc1ccc(O)c(C(=O)CC(=O)c2ccccc2)c1	.	87.8	42.8*	-22.1%	-2.3%	-7.9%
COc1ccc(C(=O)NCCCNC(=O)c2cccnc2)cc1OC	13.4%	-21.8	-3.9	-0.1%	-9.5%	-2.7%
CCc1ccc(CN2CCN(c3ncccn3)CC2)cc1	-15.6%	.	26.5*	1.2%	?	12.0%
O=C(CN1CC[n+]2c(-c3ccccc3)csc21)c1ccc(Br)cc1	85.3%	15.9	1.6	1.9%	-1.1%	-44.8%
COc1ccc(CCNc2oc(-c3ccc(C)cc3)nc2C#N)cc1OC	-16.7%	9.2	12.2	-7.9%	?	78.8%
CCOC(=O)c1ccc(NC(=O)NC(C)C2CCCO2)cc1 (centres undefined)	5.5%	36.4	12.1*	-0.5%	-3.0%	-15.5%
Cc1ccc2oc(=O)n(CCCOc3ccccc3)c2c1	13.3%	103.6*	34.9*	-5.1%	-8.0%	7.7%
CCn1c(SCC(=O)NCCc2ccccc2)nc2sc3c(c2c1=O)CCN(C)C3	-16.3%	-8.5	-1.9	-1.4%	3.4%	31.5%
Clc1ccc(/C=N/N2CCCCC2)cc1	-16.2%	33.6*	28.6*	-0.3%	11.0%	-28.6%
CC(C)(C)c1csc(N/N=C/c2cccnc2)n1	-6.0%	126.7*	36.6*	-4.6%	?	23.7%
